In PubChem BioAssay:
Calls of active or inactive are those of the source. Unless noted, how the calls were made is not given here.

What was measured:
[1] = test system: XIP peptide (Xip251-270) binding; test: XIP fragment 251-270 binding compounds – biochemical, small-molecule microarray, fluorescence 635/667 nm, 0.1 µg/mL protein, primary screen (AID 1182); conditions: fluorescent protein binding, 635 nm, higher = more signal, called active from +8 up or from −8 down
XIP peptide (Xip251-270) = test: compounds binding XIP fragment 251-270 – biochemical, small-molecule microarray, fluorescence 635/667 nm, 0.5 µg/mL protein, primary screen (AID 1183); conditions: fluorescence 635 nm, higher = more signal
[2] = blood-stage malaria parasite viability loss – strain 3D7, DAPI fluorescence, 100 nL, primary screen (AID 1184);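 further: parasites grown inside human red blood cells in medium with human serum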; conditions: P. falciparum 3D7 growth, 3 d, higher = more signal
[3] = target: Homeobox protein Hox-A13 (Mus musculus) (UniProt Q62424); test: disruptors of Hoxa13 oligonucleotide interaction – biochemical, fluorescence polarization, labeled oligonucleotide, primary screen (AID 1185); conditions: Hoxa13:DNA binding, 15 min, higher = more signal, called active from +8 up or from −8 down
Homeobox protein Hox-A13 (Mus musculus), sequence (Q62424 whole entry, looked up): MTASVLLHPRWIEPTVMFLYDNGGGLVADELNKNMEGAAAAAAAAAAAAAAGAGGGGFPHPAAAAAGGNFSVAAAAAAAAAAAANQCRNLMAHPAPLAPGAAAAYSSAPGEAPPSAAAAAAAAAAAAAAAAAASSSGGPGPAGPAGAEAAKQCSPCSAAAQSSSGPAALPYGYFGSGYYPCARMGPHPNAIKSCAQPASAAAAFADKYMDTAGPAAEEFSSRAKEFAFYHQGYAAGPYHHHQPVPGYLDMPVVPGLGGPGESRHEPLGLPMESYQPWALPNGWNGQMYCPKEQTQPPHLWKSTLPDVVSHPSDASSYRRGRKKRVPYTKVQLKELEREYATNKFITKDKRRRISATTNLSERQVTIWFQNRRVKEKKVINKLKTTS

[4] = blockers of DNA damage checkpoint Chk1 activation – imaging, HeLa, hydroxyurea, phospho-Chk1 antibody, percent positive cells, primary screen (AID 1186); conditions: hydroxyurea-induced phospho-Chk1 immunofluorescence imaging, higher = more signal
[5] = blockers of DNA damage checkpoint Chk1 activation – imaging, HeLa, hydroxyurea, phospho-Chk1 nuclear intensity, primary screen (AID 1187); conditions: hydroxyurea-induced phospho-Chk1 immunofluorescence imaging, higher = more signal

Row | SMILES | composite z-score [1] | composite z-score (XIP peptide (Xip251-270)) | z-score [2] | z-score [3] | z-score [4] | z-score [5]
1 | C=CCOC(=O)[C@@H]1[C@H]2C(=O)O[C@H](c3ccccc3)[C@H](c3ccccc3)N2[C@H](c2ccc(OCCOC(=O)[C@H]3C[C@H]4C(=O)N[C@@H](CCCCN(C)C)C(=O)N4[C@H]3c3cccc(OCCO)c3)cc2)[C@@]12C(=O)Nc1ccccc12 | 0.876 (inactive) | 0.686 | -0.405 | -1.64 (inactive) | -0.224 (inactive) | -0.375 (inactive)
2 | COc1ccc([Si](C)(C)[C@H]2[C@H](CCO)O[C@@]3(C(=O)N(Cc4ccccc4)c4ccc(NC(=O)[C@H](C)O)cc43)[C@@H]2C)cc1 | -0.0359 (inactive) | -0.313 | -2.6 | -5.67 (inactive) | -1.59 (inactive) | -0.751 (inactive)
3 | COc1ccc([Si](C)(C)[C@H]2[C@H](CC(=O)N(CCO)Cc3ccccc3)O[C@@]3(C(=O)N(Cc4ccc(N5C(=O)c6cccc7cccc5c67)cc4)c4ccccc43)[C@@H]2C)cc1 | 1.74 (inactive) | 0.587 | -2.11 | -1.38 (inactive) | -0.664 (inactive) | -0.393 (inactive)
4 | O=C(CS)NCCCCCCNC(=O)[C@H]1C[C@H]2C(=O)NCC(=O)N2[C@H]1c1cccc(OCCO)c1 | 0.419 (inactive) | 0.702 | -1.34 | -2.25 (inactive) | -0.321 (inactive) | -0.529 (inactive)
5 | C=CC[C@H](O)c1ccc(O)c2ccccc12 | 0.0693 (inactive) | 0.512 | -1.36 | -2.1 (inactive) | 0.835 (inactive) | 1.01 (inactive)
6 | O=C1OCC=C[C@H]2OC34C=CCN(Cn5nnc6ccccc65)C(=O)[C@H]3N(CCO)C(=O)[C@@H]4[C@@H]12 (some centres undefined) | -0.149 (inactive) | -0.884 | 1.12 | -4.12 (inactive) | -0.743 (inactive) | -0.287 (inactive)
7 | COc1ccc(CCNC(=O)[C@@]2(c3ccc([N+](=O)[O-])cc3)CC(=O)N(C3CCCCC3)[C@@H]2c2ccc(CO)cc2I)cc1 | 0.548 (inactive) | 0.671 | -1.96 | -3.27 (inactive) | 0.129 (inactive) | 0.294 (inactive)
8 | C=CCNC(=O)[C@@H]1[C@H]2C(=O)O[C@H](c3ccccc3)[C@H](c3ccccc3)N2[C@H](c2ccc(O)cc2)[C@@]12C(=O)Nc1ccc(C#CC3=CCCCC3)cc12 | 1.79 (inactive) | 0.716 | 0.155 | 0.828 (inactive) | 0.0206 (inactive) | -0.275 (inactive)
9 | COc1ccc([Si](C)(C)[C@H]2[C@H](CC(=O)N(CCO)Cc3ccccc3)O[C@@]3(C(=O)N(c4ccccc4)c4ccccc43)[C@@H]2C)cc1 | -0.372 (inactive) | 0.342 | -2.62 | -5.46 (inactive) | -0.807 (inactive) | -0.763 (inactive)
10 | COC(=O)[C@@]1(Cc2ccc(OC)cc2)[C@H]2c3cc(C(=O)N(C)C)n(Cc4c(CO)[nH]cc(C)c4=O)c3C[C@H]2CN1C(=O)c1ccccc1 | -0.582 (inactive) | 0.349 | -0.116 | -3.64 (inactive) | 0.54 (inactive) | 0.376 (inactive)
11 | CCOC(=O)C1=CC[C@@H](c2ccccc2)N(S(=O)(=O)c2ccc(C)cc2)[C@@H]1C#N | 0.216 (inactive) | 0.423 | -0.465 | -4.26 (inactive) | -1.95 (inactive) | -2.5 (inactive)
12 | O=C(O)C1=CC[C@H]2C(=O)N(c3ccccc3)C(=O)[C@@H]12 | 0.688 (inactive) | 0.783 | 0.0472 | -3.04 (inactive) | -0.416 (inactive) | -0.647 (inactive)
13 | Cc1ccc(S(=O)(=O)N2[C@@H](c3ccccc3)C(C(=O)O)=C[C@H]2C(C)(C)C)cc1 | 1.11 (inactive) | 0.792 | -1.04 | -5.12 (inactive) | 0.694 (inactive) | 0.0696 (inactive)
14 | COCCCNC(=O)[C@@]1(Cc2ccccc2I)c2ccccc2C(=O)N(Cc2ccccc2C(F)(F)F)[C@H]1c1ccc(CO)cc1 | 0.739 (inactive) | 0.854 | -0.821 | -4.3 (inactive) | 0.0894 (inactive) | -0.0472 (inactive)
15 | CS(=O)(=O)CCOC(=O)C1=CC(CCCO)=CC(C2CC2)N(Cc2sc3ccccc3c2Cl)C=C1C(=O)OCCS(C)(=O)=O (centres undefined) | 1.05 (inactive) | 0.257 | -3.02 | -4.7 (inactive) | -0.207 (inactive) | -0.0474 (inactive)
16 | O=C1C2C=CC(C(O)c3ccccn3)N(Nc3ccc([N+](=O)[O-])cc3)C2C(=O)N1c1ccccc1 (centres undefined) | 0.406 (inactive) | 0.0784 | -0.22 | -5.58 (inactive) | 1.25 (inactive) | -0.213 (inactive)
17 | COC(=O)[C@H](Cc1ccccc1)N1CC(C)(OC)O[C@@H](Cc2ccccc2)[C@H]1/C=C/C1CC1 (some centres undefined) | 0.242 (inactive) | -0.128 | 0.291 | -4.77 (inactive) | 0.512 (inactive) | 1.22 (inactive)

Row | SMILES | composite z-score [1] | composite z-score (XIP peptide (Xip251-270)) | z-score [2] | z-score [3] | z-score [4] | z-score [5]
18 | [N-]=[N+]=Nc1ccccc1C[C@]1(C(=O)N2CCCCC2)N=C(c2ccc(OCCCO)cc2)O[C@H]1c1ccccc1 | 1.48 (inactive) | 0.758 | -2.34 | -5.43 (inactive) | -0.554 (inactive) | -0.78 (inactive)
19 | [N-]=[N+]=Nc1ccccc1C[C@@]1(C(=O)NCc2ccccc2)N=C(c2ccc(OCCCO)cc2)O[C@@H]1c1ccccc1 | -0.116 (inactive) | 0.746 | -2.51 | -2.4 (inactive) | -0.603 (inactive) | -0.942 (inactive)
20 | CC1CC/C=C\[C@H]2OC34C=CCN(C(C)C)C(=O)[C@H]3N(C(C)CO)C(=O)[C@@H]4C2C(=O)O1 (some centres undefined) | -0.275 (inactive) | 0.384 | -0.577 | -5.82 (inactive) | -0.829 (inactive) | -0.249 (inactive)
21 | C=C(CCCC)C(=O)CC[C@H](OC(=O)c1ccccc1-c1ccccc1C(=O)O)c1cccc(OCCO)c1 | -0.459 (inactive) | 0.614 | -2.65 | -6.4 (inactive) | 1.01 (inactive) | 0.182 (inactive)
22 | C=CCOC(=O)[C@H]1[C@@H]2C(=O)O[C@@H](c3ccccc3)[C@@H](c3ccccc3)N2[C@@H](c2ccc(OCCOC(=O)[C@@H]3C[C@@H]4C(=O)N[C@@H](Cc5ccccc5)C(=O)N4[C@@H]3c3ccc(O)cc3)cc2)[C@]12C(=O)Nc1ccc(I)cc12 | 1.12 (inactive) | 0.751 | -1.39 | 0.703 (inactive) | -0.272 (inactive) | -0.152 (inactive)
23 | C=C(C(=O)CC[C@@H](OC(=O)c1ccccc1-c1ccccc1C(=O)O)c1ccc(CO)o1)C(C)C | 0.525 (inactive) | 0.434 | 1.88 | -5.42 (inactive) | 0.762 (inactive) | 0.478 (inactive)
24 | CCOC(=O)C[C@H]1[C@H](OC(=O)c2cc3ccccc3oc2=O)[C@@H](NC(=O)c2ccc(-c3ccccc3)cc2)c2cc(OCCCO)ccc2N1C(=O)Cc1ccc(OC)cc1 | 0.108 (inactive) | 0.437 | -0.638 | -3.12 (inactive) | 0.105 (inactive) | -0.0512 (inactive)
25 | O=C1C2C=CC(C(O)C3CC=CCC3)N(Nc3ccc([N+](=O)[O-])cc3)C2C(=O)N1c1ccccc1 (centres undefined) | 0.524 (inactive) | 0.545 | -0.627 | -3.86 (inactive) | 0.691 (inactive) | -0.101 (inactive)
26 | COc1ccc([Si](C)(C)[C@H]2[C@H](CC(=O)N3CCC[C@H]3CO)O[C@@]3(C(=O)N(Cc4cccc(N5CCCCC5=O)c4)c4ccccc43)[C@@H]2C)cc1 | 2.57 (inactive) | 0.714 | -1.33 | -3.23 (inactive) | -0.319 (inactive) | 0.519 (inactive)
27 | COC(=O)C(CC#Cc1ccc2c(c1)[C@]1(C(=O)N2)[C@H](C(=O)N2CCCCCCC2)[C@H]2C(=O)O[C@H](c3ccccc3)[C@H](c3ccccc3)N2[C@@H]1c1ccc(OCCO)cc1)C(=O)OC | 6.2 (inactive) | 0.956 | -2.14 | -6.85 (inactive) | 0.185 (inactive) | 0.331 (inactive)
28 | COC(=O)[C@@]1(Cc2ccc(F)cc2)[C@H]2c3cc(C(=O)N(C)C)n(CCF)c3C[C@H]2CN1C(=O)c1ccccc1 | 0.588 (inactive) | 0.779 | -0.552 | -5.09 (inactive) | -0.847 (inactive) | -0.595 (inactive)
29 | CCOC(=O)C[C@H]1[C@H](OC(=O)c2ccccc2-c2ccccc2)[C@@H](NC(=O)CC(C)C)c2cc(OCCCO)ccc2N1C(=O)c1ccccc1 | 0.539 (inactive) | 0.649 | -0.966 | -4.48 (inactive) | -0.439 (inactive) | -0.151 (inactive)
30 | O=C1O[C@@H](c2ccccc2)[C@@H](c2ccccc2)N2[C@@H](c3ccccc3OCCO)[C@]3(C(=O)Nc4ccc(C#CC5(O)CCCCCC5)cc43)[C@@H](C(=O)N3CCCCCCC3)[C@H]12 | 5.76 (inactive) | 0.878 | -2.38 | 4.83 (inactive) | 0.503 (inactive) | 0.639 (inactive)
31 | C=C(COC)C(=O)CC[C@@H](OC(=O)c1ccccc1-c1ccccc1C(=O)O)c1ccccc1OCCO | 0.106 (inactive) | 0.17 | -2.51 | -5.71 (inactive) | 0.788 (inactive) | 0.888 (inactive)
32 | CC[C@@H](O[Si](C#C[Si](C(C)C)(C(C)C)C(C)C)(C(C)C)C(C)C)c1cn(Cc2cccc(Cl)c2)nn1 | 0.242 (inactive) | -0.0319 | 0.163 | 0.335 (inactive) | 0.212 (inactive) | -0.0184 (inactive)
33 | COC(=O)[C@@]1(Cc2ccccc2)[C@H]2c3cc(C(=O)N(C)C)n(Cc4nc5ccccc5[nH]4)c3C[C@H]2CN1C(=O)c1ccccc1 | 0.857 (inactive) | 0.784 | -0.542 | -1.6 (inactive) | -0.283 (inactive) | 0.0294 (inactive)
34 | COC(=O)C1(CC(C)C)C=C2C(=C(C)C(=O)C2C)CN1 (centres undefined) | -0.583 (inactive) | 0.992 | 0.51 | -4.02 (inactive) | 0.886 (inactive) | 0.911 (inactive)
